Screening results deposited in PubChem by several laboratories.
A selection: hits, their analogues and other compounds. The true share with any hit is near 5.7%.
Cdc25B block: inhibitors of Cdc25B phosphatase catalytic domain, primary screen, biochemical, OMFP fluorescence | M-phase inducer phosphatase 2 (Homo sapiens), P30305 | recombinant Cdc25B, OMFP fluorescence Ex485/Em525 | inhibition, %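 (compounds tested at 10 µM final in the well)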 | 0.1% of 65,000 active | AID 368, 2006; in the data active means inhibition above about 50%
MKP-1 inh: MKP-1 phosphatase inhibitors, primary screen, biochemical, in vitro. recombinant MKP-1, OMFP hydrolysis fluorescence. inhibition, %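 (compounds tested at a single concentration somewhere between 10 and 100 µM)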. 0.15% of 65,000 active;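 active means inhibition above about 50%, limit read from the data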
Target sequence (P28562 whole entry, looked up): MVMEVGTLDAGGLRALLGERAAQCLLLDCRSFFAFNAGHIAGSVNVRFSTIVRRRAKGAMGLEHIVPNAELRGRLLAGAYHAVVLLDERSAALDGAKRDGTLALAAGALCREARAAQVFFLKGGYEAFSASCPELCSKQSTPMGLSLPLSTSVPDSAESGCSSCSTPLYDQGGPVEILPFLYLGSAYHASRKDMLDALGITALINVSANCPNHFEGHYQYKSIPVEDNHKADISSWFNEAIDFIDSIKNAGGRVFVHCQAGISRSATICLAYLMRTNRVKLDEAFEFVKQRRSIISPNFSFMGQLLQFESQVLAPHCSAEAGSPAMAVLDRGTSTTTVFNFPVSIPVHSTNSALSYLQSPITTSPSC
Hsp90 inh: tumor Hsp90 inhibitors, primary screen, cell lysate, fluorescence polarization, NCI-N417 lysate; Heat shock protein HSP 90-alpha (Homo sapiens), P07900; Cy3B-geldanamycin FP displacement; inhibition, % at 30 µM; 0.35% of 64,000 active; AID 429, 2006;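 active means inhibition above 50%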
NADH enzymes: inhibitors of PK/LDH coupling enzymes, profiling panel, artefact control, biochemical, MLSMR library. coupled PK/LDH NADH assays, four targets. IC50, µM (highest dose often 10 µM). 0.02% of 65,000 active;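 active means single-dose screening hits from any of four coupled enzyme assays that gave an IC50 when retested across doses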;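 further: the DPM-DC format reads NADH fluorescence rather than 340 nm absorbance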
Fluor 339 460: intrinsic fluorescence of library compounds, ex339/em460 – biochemical, MLSMR library, data from DPM-DC assay, artefact control, profiling panel; 5.5% of 65,000 active; compound autofluorescence, ex339/em460 nm, NADH buffer; stronger effect = higher value; 1 = no-compound wells, NADH background; fluorescence fold increase at 10 µM;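 active means at 10 µM, mean starting fluorescence two-fold or more over control wells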;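 further: signal is the first read of a kinetic run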
A340 absorber: compound light absorbance at 340 nm, profiling panel, artefact control, biochemical, MLSMR library, data from PS, PMK, MK assays; compound absorbance at 340 nm, fold over control; fold change at 10 µM; 65,000 tested, under 10 active;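 active means at 10 µM dose, initial 340 nm absorbance at least 2 fold that of control wells; inactive means change under 2 fold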;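 further: initial absorbance extrapolated from kinetic A340 decline of NADH oxidation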
Numbers stand for hits; n = inactive; x = no result given.

SMILES	Cdc25B block	MKP-1 inh	Hsp90 inh	NADH enzymes	Fluor 339 460	A340 absorber
c1cc(-c2nc3ccccc3o2)nc(-c2nc3ccccc3o2)c1	n	n	n	n	n	n
Cn1c(C(=O)N2CCCc3ccccc32)cc2c(=O)n3ccccc3nc21	n	n	n	n	2.62	n
CCCN(C(=O)c1cccs1)c1nnc(-c2ccncc2)s1	n	n	n	n	n	n
COCCNC(=O)c1nn(-c2cc(OC)cc(OC)c2)c(=O)c2ccccc12	n	n	n	n	n	n
COC(=O)/C=c1\sc2ncnn2c1=O	n	n	n	n	n	n
c1ccc(Cc2nn3c(-c4ccncc4)nnc3s2)cc1	n	n	n	n	n	n
CNc1oc(-c2ccccc2Cl)nc1C#N	n	n	n	n	n	n
CCOC(=O)C1CCN(C(=O)c2cc(S(=O)(=O)N3CCOCC3)c(Cl)cc2Cl)CC1	n	n	n	n	n	n
c1ccc(-c2nnc(Cn3c4ccccc4c4nc5ccccc5nc43)o2)cc1	n	n	n	n	3.6	n
CCOC(=O)C1CCCN(C(=O)c2ccc3c(c2)NC(=O)C(N2CCOCC2)S3)C1 (configuration not stated)	n	n	n	n	n	n
COc1ccccc1-c1nn2c(C(F)(F)F)nnc2s1	n	n	n	n	3	n
CCn1c(=O)cc(OCC(=O)N2CCN(C(=O)c3ccco3)CC2)c2ccccc21	n	n	n	n	n	n
N#C/C(C(=O)NCc1ccccc1)=C1\SC(CCO)C(=O)N1c1ccccc1 (configuration not stated)	84.1	n	n	n	n	n
CCc1cc2c(=O)c(-c3nc4ccccc4[nH]3)coc2c(CN2CCCC(C)C2)c1O (configuration not stated)	n	n	n	n	n	n
COCCN1C=C(C(=O)OC)C(c2ccc3c(c2)OCO3)C(C(=O)OC)=C1	n	n	n	n	2.1	n
COc1ccc(-c2nnc(SCC(=O)Nc3cc(C)on3)n2C)cc1OC	n	n	n	n	n	n
CCC(C)c1ccc2oc(-c3ccc(NC(=O)Cn4cnc5c(=O)n(C)c(=O)n(C)c54)cc3)nc2c1 (configuration not stated)	n	n	n	n	3.7	n
CC(=O)Nc1ccc(NS(=O)(=O)Cc2ccccc2)cc1	n	n	n	n	n	n
CCOC(=O)CCC(NC(=O)c1cncc(O)c1)C(=O)OCC (configuration not stated)	n	n	n	n	2.9	n
Cc1ccc(Cn2nnc3c(=O)n(CC(=O)NCc4ccc5c(c4)OCO5)cnc32)cc1	n	n	n	n	n	n
COc1ccc(OC)c(-c2cc(C(=O)Nc3cc(C)n(Cc4ccc(Cl)cc4)n3)no2)c1	n	n	n	n	3.8	n
O=C(CN1CCOc2ccccc21)N1CCCC1	n	n	n	n	n	n
N#Cc1nc(COc2ccccc2)oc1N1CCN(Cc2ccccc2)CC1	n	n	n	n	n	n
COc1ccc(CC(=O)OCC(=O)Nc2c(C)n(C)n(-c3ccccc3)c2=O)cc1	n	n	x	n	n	n
COC(=O)Sc1nnc(-c2ccc(Br)cc2)o1	n	n	n	20µM	n	n
SMILES	Cdc25B block	MKP-1 inh	Hsp90 inh	NADH enzymes	Fluor 339 460	A340 absorber
Cc1ccc(CCNC(=O)c2coc3nc4ccccc4nc23)cc1	n	n	n	n	2.3	n
COCCNC(=O)c1c(N)n(-c2cccc(C)c2)c2nc3ccccc3nc12	n	n	n	n	3.9	n
COc1c(N2CCNC(C)C2)c(F)cc2c(=O)c(C(=O)O)cn(C3CC3)c12 (configuration not stated)	n	n	n	n	3.9	n
CCNC(=O)c1cc2c(=O)n3cccc(C)c3nc2n1C	n	n	n	n	4.98	n
CCCCN(CCCC)CCNC(=O)Cc1nc2c(c(=O)[nH]c(=O)n2C)n1C	n	n	n	n	n	n
CC1CCCCN1CCNC(=O)c1cc2c(-c3ccccc3F)nn(C)c2s1 (configuration not stated)	n	n	n	n	2.1	n
NC(=O)c1ccccc1N=Cc1ccccn1	n	n	n	n	5	n
C=CCOc1ccccc1C1C2=C(CC(C)(C)CC2=O)Nc2c1c(=O)n(C)c(=O)n2C (configuration not stated)	n	n	n	n	3.6	n
Cc1cc(N2CCOCC2)n2nc(C)c(-c3ccccc3)c2n1	n	n	n	n	n	n
Cc1cc(C)c2c(n1)nn1c(N3CCN(c4ccccn4)CC3)cc(C)nc21	n	n	n	n	3	n
